Results: PubChem BioAssay (NCI)
About 83,000 compounds went through this panel and 20% of them were active in at least one assay; those are over-represented in the sample as a whole.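 Treatment: one concentration, 48 hours, 96-well format. Scoring: percent growth, with anything below 10 considered active.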 Values without a mark were called inactive. Activity calls are given as the source filed them.

Assays:
Assay in all cases: NCI-60 one-dose screen, 48 h (100 = growth as untreated, 0 = no growth, -100 = all killed)
Conditions in all cases: 10 µM unless noted
NCI-H23 lung = test system: NCI-H23 lung
NCI-H226 lung = test system: NCI-H226 lung
NCI-H322M lung = test system: NCI-H322M lung
HOP-62 NSCLC = test system: HOP-62 NSCLC
NCI-H460 lung = test system: NCI-H460 lung
HOP-92 NSCLC = test system: HOP-92 NSCLC
NCI-H522 lung = test system: NCI-H522 lung
A549/ATCC NSCLC = test system: A549/ATCC NSCLC
786-0 renal = test system: 786-0 renal
COLO 205 colon = test system: COLO 205 colon
DU-145 prostate = test system: DU-145 prostate
K-562 leukemia = test system: K-562 leukemia
MALME-3M melanoma = test system: MALME-3M melanoma
MDA-MB-231 breast = test system: MDA-MB-231 breast
RXF 393 renal = test system: RXF 393 renal
SF-268 CNS = test system: SF-268 CNS
SF-295 CNS = test system: SF-295 CNS
SF-539 CNS = test system: SF-539 CNS
UACC-257 melanoma = test system: UACC-257 melanoma
M14 melanoma = test system: M14 melanoma

Structure (SMILES)	growth (NCI-H23 lung) [%]	growth (NCI-H226 lung) [%]	growth (NCI-H322M lung) [%]	growth (HOP-62 NSCLC) [%]	growth (NCI-H460 lung) [%]	growth (HOP-92 NSCLC) [%]	growth (NCI-H522 lung) [%]	growth (A549/ATCC NSCLC) [%]	growth (786-0 renal) [%]	growth (COLO 205 colon) [%]	growth (DU-145 prostate)	growth (K-562 leukemia) [%]	growth (MALME-3M melanoma) [%]	growth (MDA-MB-231 breast) [%]	growth (RXF 393 renal)	growth (SF-268 CNS) [%]	growth (SF-295 CNS) [%]	growth (SF-539 CNS)	growth (UACC-257 melanoma) [%]	growth (M14 melanoma) [%]
CCCn1nc(C(=O)N2CCCCC2)c2c1CCC(N1CCC(c3ccncc3)CC1)C2 (stereo not given)	105	116	108	113	110	111	90.5	102	101	115	105%	101	115	118	117%	97	106	107%	102	97.3
Nc1ccc(-c2ccc(N)c(Br)c2)cc1Br	53.9	56.9	77.3	55.4	44.3	41.8	57	42.2	52.9	82.6	68.1%	22.4	55.4	51.8	57.5%	44.3	62.8	29.5%	78.1	26.9
COC(=O)[C@H]1Cc2c([nH]c3ccccc23)[C@@H](c2cccs2)N1	104	98.3	100	102	105	105	78.9	103	91.4	131	106%	104	97.6	95.1	107%	98.9	100	93.1%	105	107
CC(=O)N1N=C(c2ccc(F)cc2)CC1c1sc(N(C)Cc2ccccc2)nc1Cl (stereo not given)	85.1	102	99.6	91.7	106	85.9	81.6	88.6	84.9	98.7	103%	75.1	102	101	101%	87.1	97.6	104%	118	95.2
Cc1ccccc1SSc1ccccc1C	83.4	95.6	98.2	96	37.4	81.2	60.8	98.8	105	91.4	6.96% (active)	99.1	104	82.7	73.8%	95.2	80.3	104%	105	85.2
COc1ccc2c(c1)CC[C@@H]1[C@@H]2CC[C@]2(C)C3C(=CCC4C(=O)N(c5ccccc5)C(=O)C43)C[C@@H]12 (stereo not given in full)	84.4	90.8	103	90.3	93.7	99.3	80.1	92.3	87.7	94.4	114%	76.9	96.1	86.6	93.7%	94.1	96.4	96.7%	86.1	89.4
CCNC(=S)n1nc(SC)c(C(=O)OCC)c1N	93.3	91.9	91.8	86.7	106	110	89.9	107	98.6	107	102%	85.5	106	92.5	107%	92	98.1	93.1%	120	107
O=C(c1cccc(Br)c1)N1CCN(c2ccnc3cc(Cl)ccc23)CC1	79.7	87.3	92	95.3	100	78.7	45.1	73.8	71.9	93.7	93.3%	68.1	94.3	91.7	87%	91.5	87	96.9%	85.8	98.6
COc1ccc(-c2c[nH]c(C(=O)O)c2-c2cc(OC)c(OC)c(OC)c2)cc1	48.5	88.9	47.9	37.3	14.4	32.2	28.1	49.4	31.3	14.7	49%	11.7	33.7	57.7	-3.91% (active)	64.9	23.6	2.29% (active)	78.8	45.7
Cc1c(CC(=O)OCCO)cc(-c2ccc(Cl)cc2)n1-c1ccccc1	82.3	93.9	106	95	104	97.4	82.6	94	102	109	102%	70.5	103	95.4	107%	94.5	96.6	101%	98.9	109
